From PubChem BioAssay (NCI)
The panel holds about 83,000 compounds, 20% with a hit somewhere; the sample as a whole holds those more often.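 The endpoint reported here, percent growth, reads 100 for growth as untreated, 0 for no net growth and -100 for all cells dead.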 Calls of active or inactive are those of the source. The calls were made as follows: active = growth percent below 10; inactive = the rest.

How the values were obtained:
Experiment in all cases: NCI-60 one-dose screen, 48 h (100 = growth as untreated, 0 = no growth, -100 = all killed)
Conditions in all cases: 10 µM unless noted
NCI-H23 lung = tested on: NCI-H23 lung
NCI-H226 lung = tested on: NCI-H226 lung
NCI-H322M lung = tested on: NCI-H322M lung
HOP-62 NSCLC = tested on: HOP-62 NSCLC
NCI-H460 lung = tested on: NCI-H460 lung
HOP-92 NSCLC = tested on: HOP-92 NSCLC
NCI-H522 lung = tested on: NCI-H522 lung
A549/ATCC NSCLC = tested on: A549/ATCC NSCLC
786-0 renal = tested on: 786-0 renal
COLO 205 colon = tested on: COLO 205 colon

Measured: growth

COc1ccc(-c2cc(-c3nnc(SCC(=O)Nc4ccc(/C(C)=N\O)cc4)o3)c3ccccc3n2)cc1
inactive: NCI-H23 lung 99.5% | NCI-H226 lung 96.3% | NCI-H322M lung 113% | HOP-62 NSCLC 99.3% | NCI-H460 lung 105% | HOP-92 NSCLC 109% | NCI-H522 lung 87% | A549/ATCC NSCLC 100% | 786-0 renal 95.5% | COLO 205 colon 118%

COc1cc(NC(=O)COc2cc(C)nc3ccc(OC)cc23)cc(OC)c1
inactive: NCI-H23 lung 86.9% | NCI-H226 lung 87.1% | NCI-H322M lung 94% | HOP-62 NSCLC 91.3% | NCI-H460 lung 95% | HOP-92 NSCLC 94.1% | NCI-H522 lung 75% | A549/ATCC NSCLC 87% | 786-0 renal 97.1% | COLO 205 colon 69.4%

O=[N+]([O-])c1cccc(CN(Cc2cccc([N+](=O)[O-])c2O)c2ccccc2)c1O
inactive: NCI-H23 lung 58.4% | NCI-H226 lung 83.2% | NCI-H322M lung 60.1% | HOP-62 NSCLC 78.4% | NCI-H460 lung 80.1% | HOP-92 NSCLC 54.5% | NCI-H522 lung 63.9% | A549/ATCC NSCLC 71% | 786-0 renal 51.1% | COLO 205 colon 78%

CC(=O)c1cnc(-c2ccccc2)nc1CBr
active: NCI-H522 lung -23.4%
inactive: NCI-H23 lung 87.7% | NCI-H226 lung 92.1% | NCI-H322M lung 102% | HOP-62 NSCLC 94.3% | NCI-H460 lung 98.2% | HOP-92 NSCLC 58.7% | A549/ATCC NSCLC 99% | 786-0 renal 86.3% | COLO 205 colon 36.9%

COc1ccc(/C=C/C(=O)C(CC2CCC2)C(=O)/C=C/c2ccc(OC)c(OC)c2)cc1OC
inactive: NCI-H322M lung 10.6%
active: NCI-H23 lung 3.1% | NCI-H226 lung -0.278% | HOP-62 NSCLC -39% | NCI-H460 lung -30.3% | HOP-92 NSCLC -5.24% | NCI-H522 lung -38.2% | A549/ATCC NSCLC -47% | 786-0 renal -44.6% | COLO 205 colon -53.7%

COc1ccc(/C=C(/C(=O)N2CCCC2)c2cc(OC)c(OC)c(OC)c2)cc1
inactive: NCI-H23 lung 34% | NCI-H226 lung 69.2% | NCI-H322M lung 45.7% | HOP-62 NSCLC 29.3% | NCI-H460 lung 13.6% | HOP-92 NSCLC 47.9% | NCI-H522 lung 26.3% | A549/ATCC NSCLC 36.1% | 786-0 renal 35.3%
active: COLO 205 colon 4.08%

CC(C)(C)CC(C)(C)Cc1ccc(OCCOCC[N+](C)(C)Cc2ccccc2)cc1
inactive: NCI-H23 lung 20.7% | NCI-H226 lung 38.1% | NCI-H322M lung 70.6% | HOP-62 NSCLC 66.1% | NCI-H460 lung 13.7% | A549/ATCC NSCLC 71.8% | 786-0 renal 44.5%
active: HOP-92 NSCLC -7.72% | NCI-H522 lung 9.27% | COLO 205 colon -72.3%

O=C1Nc2ccc(Br)cc2/C1=N\N=C/c1cn(Cc2ccccc2)c2ccccc12
inactive: NCI-H23 lung 94.4% | NCI-H226 lung 80.5% | NCI-H322M lung 84% | HOP-62 NSCLC 97.2% | NCI-H460 lung 51.9% | HOP-92 NSCLC 106% | NCI-H522 lung 83.9% | A549/ATCC NSCLC 91% | 786-0 renal 103% | COLO 205 colon 114%

CC1CCN(CCCCCOc2ccc3oc4cc(Cl)ccc4c(=O)c3c2)CC1
inactive: NCI-H23 lung 87.7% | NCI-H226 lung 113% | NCI-H322M lung 73.8% | HOP-62 NSCLC 82.2% | NCI-H460 lung 36.3% | HOP-92 NSCLC 93.6% | NCI-H522 lung 69.9% | A549/ATCC NSCLC 68.6% | 786-0 renal 65.1% | COLO 205 colon 36.6%

NS(=O)(=O)c1ccc(C2C3=C(CCCC3=O)OC3=C2C(=O)c2ccccc2C3=O)cc1 (stereo not given)
active: NCI-H23 lung -31.3% | NCI-H226 lung -56.7% | NCI-H322M lung 6.58% | HOP-62 NSCLC -89.8% | NCI-H460 lung -71.4% | HOP-92 NSCLC -31.7% | NCI-H522 lung -73.7% | A549/ATCC NSCLC -34.9% | 786-0 renal -90.7% | COLO 205 colon -80.3%

COc1ccc2nc(-c3ccc(OC)c(OC)c3)cc(-c3nnc(SCC(=O)Nc4ccc(/C(C)=N\O)cc4)n3-c3ccccc3)c2c1
inactive: NCI-H23 lung 91.5% | NCI-H226 lung 74.6% | NCI-H322M lung 84.5% | HOP-62 NSCLC 87.9% | NCI-H460 lung 89.6% | HOP-92 NSCLC 61.6% | NCI-H522 lung 42% | A549/ATCC NSCLC 70.7% | 786-0 renal 88.5% | COLO 205 colon 112%

CCCCc1n(Cc2ccc3ccccc3c2)c2ccccc2[n+]1Cc1ccc2ccccc2c1
active: NCI-H23 lung -83.9% | NCI-H226 lung -72.7% | NCI-H322M lung -82.3% | HOP-62 NSCLC -76.8% | NCI-H460 lung -81.1% | HOP-92 NSCLC -70.7% | NCI-H522 lung -77.2% | A549/ATCC NSCLC -72.3% | 786-0 renal -80.1% | COLO 205 colon -66.9%

CN(C)C1=NCCN1
inactive: NCI-H23 lung 99.3% | NCI-H226 lung 99.4% | NCI-H322M lung 105% | HOP-62 NSCLC 107% | NCI-H460 lung 110% | HOP-92 NSCLC 74.8% | NCI-H522 lung 73.4% | A549/ATCC NSCLC 90% | 786-0 renal 89.6% | COLO 205 colon 111%

C#CCOC(=O)[C@]1(C)CCC[C@]2(C)[C@H]3C[C@H]4C(C(C)C)=C[C@]3(CC[C@H]21)[C@@H]1C(=O)CCC(=O)[C@@H]14
inactive: NCI-H23 lung 84.1% | NCI-H226 lung 85.9% | NCI-H322M lung 102% | HOP-62 NSCLC 80.1% | NCI-H460 lung 90.9% | HOP-92 NSCLC 54% | NCI-H522 lung 63.7% | A549/ATCC NSCLC 76.9% | 786-0 renal 88.5% | COLO 205 colon 105%

COCCOC(=O)COc1ccc(OC)cc1
inactive: NCI-H23 lung 105% | NCI-H226 lung 97.3% | NCI-H322M lung 94.9% | HOP-62 NSCLC 111% | NCI-H460 lung 108% | HOP-92 NSCLC 98.3% | NCI-H522 lung 115% | A549/ATCC NSCLC 99.2% | 786-0 renal 109% | COLO 205 colon 115%

COC(=O)CCc1cc(O)c2c(c1)[C@@H](C(=O)OC)[C@H](c1ccc(O)c(O)c1)O2
inactive: NCI-H23 lung 76.5% | NCI-H226 lung 102% | NCI-H322M lung 98.3% | HOP-62 NSCLC 54.3% | NCI-H460 lung 107% | HOP-92 NSCLC 79.8% | NCI-H522 lung 51.8% | A549/ATCC NSCLC 98% | 786-0 renal 93.9% | COLO 205 colon 104%

O=c1[nH]c(-c2cccc(F)c2)cc2cc(F)ccc12
inactive: NCI-H23 lung 45.9% | NCI-H226 lung 96.3% | NCI-H322M lung 59.1% | HOP-62 NSCLC 31.9% | NCI-H460 lung 13.9% | HOP-92 NSCLC 70.7% | NCI-H522 lung 11.3% | A549/ATCC NSCLC 25.6% | 786-0 renal 44.2%
active: COLO 205 colon -2.11%

COc1ccccc1-c1ccc2nc(NC(=O)Nc3cc(C(F)(F)F)cc(C(F)(F)F)c3)sc2c1
inactive: NCI-H226 lung 16.9% | NCI-H322M lung 15.3% | A549/ATCC NSCLC 12.7%
active: NCI-H23 lung 6.38% | HOP-62 NSCLC -1.58% | NCI-H460 lung -4.9% | HOP-92 NSCLC -8.46% | NCI-H522 lung -2.89% | 786-0 renal 8.85% | COLO 205 colon -84.8%

O=C1NN(c2ccccc2)C(c2ccc(Cl)cc2)N2CCC[C@H]12 (stereo not given in full)
inactive: NCI-H23 lung 90.7% | NCI-H226 lung 95.6% | NCI-H322M lung 94.1% | HOP-62 NSCLC 98.8% | NCI-H460 lung 103% | HOP-92 NSCLC 100% | NCI-H522 lung 106% | A549/ATCC NSCLC 103% | 786-0 renal 105% | COLO 205 colon 108%

N#Cc1c(-c2ccc(F)cc2)nc(N=Nc2c(O)[nH]c3ccccc23)nc1N1CCOCC1
inactive: NCI-H23 lung 70.3% | NCI-H226 lung 57.7% | NCI-H322M lung 61.4% | HOP-62 NSCLC 72% | NCI-H460 lung 30.9% | HOP-92 NSCLC 17.3% | NCI-H522 lung 78.6% | A549/ATCC NSCLC 23.4% | 786-0 renal 59.4% | COLO 205 colon 77.9%

CCC[S@](=O)c1ccc2nc(NC(=O)OC)[nH]c2c1
inactive: NCI-H23 lung 98.2% | NCI-H226 lung 89.9% | NCI-H322M lung 98.6% | HOP-62 NSCLC 84.6% | NCI-H460 lung 99.8% | HOP-92 NSCLC 96.5% | NCI-H522 lung 70.7% | A549/ATCC NSCLC 75.6% | 786-0 renal 94.2% | COLO 205 colon 100%

O=C1C(Cl)=C(Nc2ccc3c(c2NC2=C(Cl)C(=O)c4ccccc4C2=O)C(=O)c2ccccc2C3=O)C(=O)c2ccccc21
active: NCI-H23 lung -3.56% | A549/ATCC NSCLC -31.8%
inactive: NCI-H226 lung 36.9% | NCI-H322M lung 46.9% | HOP-62 NSCLC 39.5% | NCI-H460 lung 10.4% | HOP-92 NSCLC 61.4% | NCI-H522 lung 12.4% | 786-0 renal 48.5% | COLO 205 colon 21.1%

CCCNc1nc(C)[nH]c(=O)c1S
active: HOP-92 NSCLC -2.9%
inactive: NCI-H23 lung 102% | NCI-H226 lung 122% | NCI-H322M lung 85.3% | HOP-62 NSCLC 119% | NCI-H460 lung 111% | NCI-H522 lung 91% | A549/ATCC NSCLC 110% | 786-0 renal 110% | COLO 205 colon 115%

Nc1c(C(=O)Nc2ccccc2Cl)sc2nc3c(cc12)CN(Cc1ccccc1)CC3
inactive: NCI-H23 lung 103% | NCI-H226 lung 91.5% | NCI-H322M lung 92.4% | HOP-62 NSCLC 104% | NCI-H460 lung 93.4% | HOP-92 NSCLC 109% | NCI-H522 lung 88.2% | A549/ATCC NSCLC 112% | 786-0 renal 99% | COLO 205 colon 95.5%

C=C1C(=O)O[C@H]2[C@H]1CC/C(COC(=O)/C=C/c1cccnc1)=C\CC[C@@]1(C)O[C@@H]21
active: NCI-H522 lung -43.5% | 786-0 renal 2.95% | COLO 205 colon -46%
inactive: NCI-H23 lung 56.2% | NCI-H226 lung 38.5% | NCI-H322M lung 93.6% | HOP-62 NSCLC 72.4% | NCI-H460 lung 77.4% | HOP-92 NSCLC 19.1% | A549/ATCC NSCLC 61.8%

Cc1nc2sc(C(=O)Nc3cccc4ccccc34)c(N)c2cc1C(C)O (stereo not given)
inactive: NCI-H23 lung 26.2% | NCI-H226 lung 70.7% | NCI-H322M lung 44.8% | HOP-62 NSCLC 39.8% | HOP-92 NSCLC 83.7% | A549/ATCC NSCLC 22.7% | 786-0 renal 34.1%
active: NCI-H460 lung 9.5% | NCI-H522 lung -15.9% | COLO 205 colon -5.28%

COc1cc(C(=O)N2CCN(c3ccccc3OC)CC2)c(NC(=O)c2cnccn2)cc1OCc1ccccc1
inactive: NCI-H23 lung 77.9% | NCI-H226 lung 88.3% | NCI-H322M lung 69.4% | HOP-62 NSCLC 84.9% | NCI-H460 lung 121% | HOP-92 NSCLC 10.7% | NCI-H522 lung 73.7% | A549/ATCC NSCLC 91.8% | 786-0 renal 87.3% | COLO 205 colon 99.4%
